A selection: hits, their analogues and other compounds. The true share with any hit is near 17%.
TDP1 inh: inhibitors of human tyrosyl-DNA phosphodiesterase TDP1 | AID 485290 | recombinant TDP1, AlphaScreen DNA substrate cleavage | Potency, µM (titrated, usually from 130 µM), for inactives: at the top dose activity change, negative = inhibition, usual class: inhibitors | actives 0.28% (n = 350,000); further: on the % scale 0 is the no-effect control and ±100 the full control effect; nearly all actives have a fitted effect of over 40% in size
Target sequence (Q9NUW8 whole entry, looked up): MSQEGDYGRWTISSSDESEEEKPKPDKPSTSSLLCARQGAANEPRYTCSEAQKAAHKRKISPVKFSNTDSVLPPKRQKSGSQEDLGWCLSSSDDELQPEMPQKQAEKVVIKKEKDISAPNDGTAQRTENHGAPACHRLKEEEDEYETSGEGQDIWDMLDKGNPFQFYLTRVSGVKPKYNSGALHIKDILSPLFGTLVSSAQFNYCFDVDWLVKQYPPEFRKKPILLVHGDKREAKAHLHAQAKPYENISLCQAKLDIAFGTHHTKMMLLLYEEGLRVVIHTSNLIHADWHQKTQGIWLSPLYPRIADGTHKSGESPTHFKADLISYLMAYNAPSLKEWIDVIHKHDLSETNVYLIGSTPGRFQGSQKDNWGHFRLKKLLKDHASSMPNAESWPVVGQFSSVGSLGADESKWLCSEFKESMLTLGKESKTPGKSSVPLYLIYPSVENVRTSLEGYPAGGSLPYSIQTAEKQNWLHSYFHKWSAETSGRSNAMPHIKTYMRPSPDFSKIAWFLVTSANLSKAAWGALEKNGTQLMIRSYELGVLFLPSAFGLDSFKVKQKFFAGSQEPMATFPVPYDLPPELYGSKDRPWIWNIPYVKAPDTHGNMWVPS
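Recombinant E. coli-expressed Tdp1 (1 nM) preincubated with compound 15 min at RT, then 5'-biotin/3'-phosphotyrosine-FITC DNA substrate (15 nM) added for 5 min. AlphaScreen beads (10 ug/ml) added, 10 min RT; tyrosine-FITC cleavage read as signal loss.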
TDP1 cell noCPT: qHTS for Inhibitors of human tyrosyl-DNA phosphodiesterase 1 (TDP1): qHTS in cells in absence of CPT; DT40 Tdp1-/- hTDP1 cells, no CPT, ATP luminescence, 48 h; Potency, µM (doses to about 46.2 µM), for inactives: at the highest dose activity change, negative = growth inhibition, most hits filed as inhibitors; actives 15% (n = 420,000); AID 686978, 2013; further: on the % scale 0 is the no-effect control and ±100 the full control effect; nearly all actives have a fitted effect of over 55% in size
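Seeded 400 DT40-hTDP1 cells/well (vehicle DMSO, no 20 nM CPT); pinned compounds; ≥48 hr at 37 °C; CellTiter-Glo luminescence as viability measure.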
TDP1 cell CPT: DT40-hTDP1 cell growth loss with CPT. actives 12% (n = 420,000). Potency, µM (series often up to 46.2 µM), for inactives: at the top dose activity change, negative = growth inhibition, most hits filed as inhibitors. chicken DT40 Tdp1-/-;hTDP1 cells + 20 nM CPT, ATP luminescence, 48 h; further: on the % scale 0 is the no-effect control and ±100 the full control effect; nearly all actives have a fitted effect of over 55% in size
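Chicken DT40 Tdp1-/- cells stably complemented with human TDP1 were seeded at 400 cells/well in medium containing 20 nM camptothecin, exposed to pin-transferred compounds, and grown at 37 °C for at least 48 hr. Viability was read as ATP luminescence.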
ClpP mod: qHTS Assay for Activators of ClpP. Potency, µM (top dose mostly 57.5 µM), without a hit: at the highest dose activity change, negative = active. AID 651965, 2013. purified B. subtilis ClpP, FRET peptide cleavage, 20 min. actives 1.9% (n = 340,000); active means well fitted falling curve with a large enough effect; inconclusive means small, poorly fitted or top-dose-only effect; inactive means no such curve, though single readings can be large or run the other way; further: the source files actives as falling curves though it sought activators and does not explain the sign; nearly all actives have a fitted effect of over 65% in size
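Buffer: 100 mM Tris/HCl pH8, 100 mM KCl, 0.05% low protease BSA, 2.5% glycerol, 0.01% Tween-20. ClpP 10 microg/mL final; 20 min RT; delta FRET normalized to ADEP and DMSO controls.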
Starred values were filed as active, the others as inactive; ? = inconclusive; · = not tested or not shown; [ ] = remark or other dose. Unless noted, the call rests on the fitted dose curve; in most records, active means well fitted curve in the direction sought with a large enough effect; inconclusive means small, poorly fitted or top-dose-only effect, or another doubt; inactive means no such curve, though single readings can be large; an effect the other way counts as inactive or inconclusive. Potency means the concentration at half of the fitted maximal effect.

SMILES | TDP1 inh | TDP1 cell noCPT | TDP1 cell CPT | ClpP mod
COC(=O)c1c(NC(=O)c2nc(SCc3cccc(C)c3)ncc2Cl)sc2c1CCCC2 | 0% | -3% | -20% | 1%
CCOC(=O)c1c2c(n(C)c1C)C(=O)C(=O)c1ccc(Br)cc1-2 | · | 2.1µM* | 1.5µM* | 2%
COCCCNc1c2c3c(cccc3[nH]c1=O)C(=O)c1ccccc1-2 | 4% | 16µM* | 15µM* | -3%
Cc1cc(C)c2[nH]c(=O)c(C(c3nnnn3CC3CCCO3)N3CCC(C)CC3)cc2c1 (configuration not stated) | 5% | ? | ? | -3%
COC(=O)[C@@]12C[C@@H](CC(=O)NCc3ccc(OC)c(OC)c3)C(=O)N(Cc3ccc4c(c3)OCO4)C1=CCC(C)(C)C2 | · | 26µM* | 15µM* | 3%
CN(C)CCCNC(=O)c1ccc(Cl)c(S(=O)(=O)N2CCCCCC2)c1 | 2% | ? | 10µM* | 2%
O=[N+]([O-])c1ccc(CSc2nc3ccccc3[nH]2)cc1 | 3% | 29µM* | ? | 1%
O=C(NCc1ccccc1)Nc1cccn(Cc2ccccc2F)c1=O | 5% | ? | ? | 20µM*
Cc1cccc(NC(=O)c2cc(N3CCOCC3)nc3ccccc23)c1 | -1% | ? | 12µM* | 88%
COc1ccc2[nH]c(=O)c(CN(Cc3cccs3)C(=S)Nc3cccc(C)c3)cc2c1 | 3% | 13µM* | 21µM* | -23%
COc1cccc(C2CC(=O)Nc3c2c(=O)n(C)c2nc4ccccc4n32)c1 (configuration not stated) | 7% | · | · | 4%
COc1ccccc1-c1ccc2ncnc(Nc3ccccc3)c2c1 | · | -94% | 21µM* | ·
Cc1cc(C)c(NC(=O)Cc2ccc(-n3c(C)nc4cccnc43)cc2)c(C)c1 | -6% | 21µM* | 18µM* | -8%
O=c1c(N2CCN(c3cccc(Cl)c3)CC2)csc2ccc(Cl)cc12 | 8% | ? | ? | -11%
CC(C)(C)OC(=O)C[C@H]1C/C=C\C[C@H](CC(=O)NCCO)C(=O)N[C@@H](c2ccccc2)COC1=O | 2% | -15% | -15% | -4%
CCOc1ccc(N(C(C)C(=O)Nc2ccc(OC)cc2)S(C)(=O)=O)cc1 (configuration not stated) | 1% | -9% | -18% | 0%
O=C(CCCCCNc1nc(=S)[nH]c2ccccc12)NCCc1ccc(Cl)cc1 | -3% | ? | -7% | ·
Cc1ccc2nc(NC(=O)Cc3cccs3)sc2c1 | 7% | -18% | ? | 0%
COc1ccc(C2=NOC(C(=O)NCc3ccc(F)cc3)C2)cc1 (configuration not stated) | -4% | 2.3µM* | 2.3µM* | -2%
CCOC(=O)c1c(NC(=O)C(C)NCc2ccco2)sc2c1CCC(C)C2 (configuration not stated) | 5% | 21µM* | ? | ?
O=C(NCCCN1CCCC1=O)C1CCN(S(=O)(=O)c2ccccc2)CC1 | 0% | -5% | 0% | 2%
OC[C@H]1O[C@@H](n2cnc3c(=S)nc[nH]c32)[C@H](O)[C@@H]1O | · | 11µM* | 12µM* | ·
CCc1cccc(C)c1NC(=O)CCN1C(=O)NC(C)(C)C1=O | 0% | -3% | 3% | 0%
Cc1cccc(N2CCN(C(=S)c3ccc4c(c3)OCO4)CC2)c1 | · | 5.8µM* | 6.5µM* | ·
N=C1/C(=C/c2ccc(-c3cccc(C(=O)O)c3)o2)C(=O)N=C2SC(CC(=O)N3CCOCC3)=NN12 | 8.9µM* | 21% | -11% | -5%
SMILES | TDP1 inh | TDP1 cell noCPT | TDP1 cell CPT | ClpP mod
COc1cc(CN2CCC3(CC2)c2ccccc2[C@@H](NC(=O)c2ccccc2OC)[C@@H]3O)ccc1F | · | 18µM* | -12%[9.04 µM] | ·
CC1(Cc2ccc(OC(F)(F)F)cc2)C(=O)Nc2ccc(S(=O)(=O)NC3CCCCC3)cc21 (configuration not stated) | · | ? | ? | 1%
COc1ccc(CCNC(=O)c2ccc(F)c(S(=O)(=O)N3CCCCC3)c2)cc1 | · | 23µM* | ? | 1%
CCCCCCCCN1C(=O)[C@H](CC(=O)NCCCOCCCC)C[C@@]2(C(=O)OCC)CCCC=C12 | · | 16µM* | 13µM* | 1%
CC1(C)Cc2c(cnn2-c2ccccc2)C(=O)/C1=N\NC(=O)c1ccccc1N | 6% | -13% | ? | 1%
CCOC(=O)c1c(C)oc2ccc(OC(=O)COc3c(F)c(F)c(F)c(F)c3F)cc12 | -11% | ? | -18% | 2%
CCOc1ccc(NC(=O)Cn2nc(SC)c(S(=O)(=O)c3ccccc3)c2N)cc1 | 3% | ? | ? | -1%
COc1ccc(C(C)NC(=O)c2ccccc2)cc1 (configuration not stated) | 2% | -9% | -7% | -1%
COc1ccc(Cl)cc1C(=O)Nc1ccc(NC(=O)C(C)C)cc1 | 2% | 18µM* | 18µM* | 2%
CSc1nc(C(=O)N2CCc3c(cnc(C)c3CNC(=O)c3ccc4c(c3)OCO4)C2)cs1 | · | 0.16µM* | 0.13µM* | ·
CCN(CC)S(=O)(=O)c1ccc(OC)c(NC(=O)c2cccc([N+](=O)[O-])c2C)c1 | · | ? | ? | 0%
COc1cc(/C=C/C(=O)c2ccc(NS(=O)(=O)c3ccc(C)cc3)cc2)cc(OC)c1O | 3% | ? | ? | -1%
CCN1CCN(c2nc3c(C)cccn3c(=O)c2/C=C(\C#N)C(=O)NCCCOC)CC1 | · | 6% | -4% | 3%
CCN1CCN(c2ccc(NC(=O)CC3OC(=O)c4ccccc43)cc2C)CC1 (configuration not stated) | · | -3% | 5% | -1%
COc1ccc(C2CCc3cc4c(cc3C2=NOC(C)=O)OCO4)cc1OC (configuration not stated) | · | 15µM* | 21µM* | -16%
CCn1c(SCC(=O)OCc2ccccc2)nnc1-c1ccco1 | 1% | 0% | -1% | -5%
Cc1c(C(=O)N2CCCC(C)(C(=O)NS(=O)(=O)C3CC3)C2)oc2ccccc12 (configuration not stated) | · | 4.1µM* | ? | -1%
CCOC(=O)Cc1csc(NC(=O)Nc2ccc(C)cc2)n1 | 2% | ? | -26% | ·
O=C1C=CC(O)(c2cc(=O)c3c(O)cc(O)cc3o2)C=C1 | -3% | 0.52µM* | 0.37µM* | 0%
COc1ccc(C(=O)Nc2ccccc2C(=O)N/N=C/c2ccco2)cc1 | 5% | ? | -20% | -2%
Clc1cccc(C=NC=Nc2cccc(Cl)c2)c1 | 9%[56.1 µM] | -6% | 4% | ·
Nc1nnc(CC(=O)N/N=C/c2ccc(-c3cccc(C(=O)O)c3)o2)s1 | · | -8% | -3% | ·
O=C(CCNC(=O)c1ccc([N+](=O)[O-])cc1)Nc1ccc(F)cc1F | · | 10% | -16% | 0%
COCCCNc1nc(NCc2ccccc2OC)c2cnn(C)c2n1 | -1% | 23µM* | ? | -22%
O=C1C(=Cc2ccco2)CCC1=Cc1ccco1 | · | 16µM* | 23µM* | -2%
O=C(N/N=C/c1ccccc1)c1c(O)c2ccccc2[nH]c1=O | -1% | 12µM* | 9.2µM* | 1%

Bioassay records deposited in PubChem by National Center for Advancing Translational Sciences (NCATS).
